Hit rate of the full screen: of about 53,000 sequences, about 3,700 (7%) were called active.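 Rule for the calls: active = gene knockdowns whose robust z-score for IL-1 alpha signal is at least 2 or at most -2, so actives lie on both sides; inactive = the rest.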 Many of the other results were omitted from the sample, so actives are more common in it than they were.

This experiment can be described thus: Components of the Cytosolic LPS Sensing Pathway: Gene Identification via Genome-wide siRNA Screen.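 Note: robust z of the log signal after scaling to non-targeting control siRNA wells of the plate.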 Conditions: RAW264.7 macrophages, IL-1a HTRF, actives lie on both sides, screened at 100 nM (by protocol), cells primed 5 h with Pam3CSK4 first. The method, boiled down:
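Cells (RAW264.7, 1×10^4 per well) were transfected with siRNA at 100 nM and cultured 48h at 37 degrees C. Pam3CSK4 was added for 5 hours; LipidA transfection followed for 24 hour. IL-1a was then measured by HTRF.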
Background: Time-resolved FRET reads energy transfer from a long-lived donor to a nearby acceptor.
As to GGUCAUCGGGUAAUUAAUCTT against Rad52, the z-score was -0.618 (inactive).

For GCAACACACUGCUUCCUGGTT against Tmem19, the z-score was -1.38 (inactive).

With CCUUUACACCACUCUAUUUTT against Adgb, the z-score is -0.795 (inactive).

For GGAGCUGGAGAAGUUACUUTT against Amigo3, the z-score was 2.06 (active).

Turning to GCUCUAUAUCCAGGAAACUTT against Krtap6-2, the z-score is 0.0521 (inactive).

Consider GGUUAGGCACAAAUAAGUUTT against B230206H07Rik, for which the z-score was 1.08 (inactive).

As for GGACCAUUCUUGCGUUCGUTT against Cacng7, the z-score was 1.66 (inactive).

As to ACCCUCACCUCGCAUGACUTT against Pcbd2, the z-score was -1.57 (inactive).

As for GGAAGCCUAGUUUUUUUAATT against Csnk2a1, the z-score was 2.89 (active).

For the sequence GCAGUAUGUAAACCCUUACTT against Olfr1463, the z-score was 0.558 (inactive).

For GGACUUGAACAACUUACAATT against Plcb1, the z-score was 2.37 (active).

Take GGAUGUCAAGGACACAGUATT against Olfr73: the z-score is -1.04 (inactive).

In the case of GGCAGCUCUGACUUUAUAATT against Klhdc3, the z-score is -1.63 (inactive).

With GGGCUGUCUAAGAAUGCAATT against Nlrp14, the z-score is -2.08 (active).

For the sequence CGGCGAUGGAAAAAAAUUUTT against Tmem178, the z-score is 1.04 (inactive).

Regarding GCCUGAGAAGAUAGACUGATT against Pigs, the z-score was 0.114 (inactive).

For CCUGGAUCAGCAAUCCACATT against Lpxn, the z-score is -0.503 (inactive).

For the sequence CGGGAUCUAUCCACUGAUGTT against Nrbp2, the z-score was -0.983 (inactive).

For the sequence GGCCUUAGAAUUUGAUUCUTT against Slc30a8, the z-score is 0.814 (inactive).

As for GGGAUGAAGUGUUCCAUCCTT against Ccdc187, the z-score is 2.88 (active).

On to GGUCAACUCCUUUAUGAGCTT against Apoa4, for which the z-score was -0.238 (inactive).

Turning to GCCAGACUGAGCUACAAAATT against Gm9732, the z-score is -1.3 (inactive).

In the case of GGUCAUUGGUUCCUCCCUUTT against C2cd4c, the z-score is 2.59 (active).

For GGAAGGAAGGAAUAAAACUTT against Fitm2, the z-score is -0.981 (inactive).

Regarding GGUGGUAAAUCGAAUUGUUTT against Tmem185b, the z-score was -0.171 (inactive).

As for GCAGAAGCGUGGCAUUGUATT against Ins2, the z-score was 0.5 (inactive).

As to GGCGAUCCUUACUCCAAUGTT against Zfp90, the z-score is 0.143 (inactive).

GCUUGGAAGGGACUUCAAUTT against Trp73: the z-score is 2.97 (active).

Turning to GGUAAAUGGUUUAACUACGTT against Tmem117, the z-score was -0.68 (inactive).

Turning to GGGCAGUUUUACAAAUGUUTT against Fbxw8, the z-score is 0.985 (inactive).

In the case of GCAUUUGAAUCGACUACAGTT against Vti1b, the z-score is 0.691 (inactive).

As for CGGCAAUGUGACUAACAUCTT against Nrros, the z-score was 0.76 (inactive).

With GCCAAAGUGUGUGUUGAAGTT against Gng11, the z-score was -0.296 (inactive).

Consider GCCAACUACGUAUAUACAUTT against 4921511C20Rik, for which the z-score was 2.41 (active).

On to CGCUUUAGUGACUUUCAAATT against Metrnl, for which the z-score was -0.583 (inactive).

On to CCCAGAGCAUUCCUAUUACTT against Klrg2, for which the z-score was -2.84 (active).

In the case of GGCAUACUUGUACCGCUAUTT against Mmp9, the z-score is -0.35 (inactive).

For GGUGUUGUUUCGAAUUAUUTT against Xrn1, the z-score was 0.44 (inactive).

As for GGUCACAGCAAGUUAAUAATT against Ranbp9, the z-score is -2.1 (active).

As to CGGAAGAAUAAAAACCGGCTT against Meaf6, the z-score is 0.601 (inactive).

For GGAAAUGUCUUAUGAUAACTT against Col5a1, the z-score is 0.194 (inactive).

As for GGAAGAGCUGGACUUCUUCTT against Hoxb2, the z-score is 1.71 (inactive).

“GGACAGUAUGAAUUUGAAUTT against Lcp1”: the z-score was 2.44 (active).

Consider GGCGAUCCACAGGAACUCUTT against Tiam1, for which the z-score was -1.23 (inactive).

For the sequence GGAAAUUUCAGUCGUAGUATT against Mgat4c, the z-score is 0.642 (inactive).

In the case of GGAAGACUUCGUGUUGACATT against Proz, the z-score was 0.223 (inactive).

Consider GGACUUUGAAGAACUAAGUTT against Tfrc, for which the z-score was 1.01 (inactive).

Take GGAAUCGAGAUAUAAAAGGTT against Olfr352: the z-score is -1.29 (inactive).

With GCAGGUUAAGUAGCUGACATT against Dync1li2, the z-score is -2.37 (active).

Regarding GGGAAGAAGAGAUUCUGAUTT against Cep250, the z-score is -1.53 (inactive).

As for GGCUUUGAAAGUUACUACUTT against Zfp609, the z-score was 1.22 (inactive).

As to CCGAAGCAUUUUCCCAUCUTT against Slc22a20, the z-score is -0.293 (inactive).

For GGUCUGGAAUGGAGAACAGTT against Suox, the z-score was 2.73 (active).

For the sequence GCUCAUGUUGCACUGGAAATT against Ulbp1, the z-score is 1.22 (inactive).

Take GGAAGAAUUCUCAAAGAAUTT against Scyl3: the z-score was -0.343 (inactive).

In the case of GGAAAUCUAUUUCAUUGACTT against Zcchc10, the z-score was 0.956 (inactive).

Consider GGAAAAAGAUAGAACCAGATT against Larp1b, for which the z-score was -0.177 (inactive).

Regarding CCCAAUGACAAUAAAGACCTT against Mmp25, the z-score is -0.936 (inactive).

For GGGUUUCUUGUUGGUUUUATT against Dock5, the z-score is 2.29 (active).

For GGGUGUUGAAAGACUUUUATT against Tnks, the z-score was -0.122 (inactive).

With GGAGGACGUAUCAUUACAUTT against Twf1, the z-score is 1.95 (inactive).

Turning to CCCAGUUGACAGGAGACCATT against Hps6, the z-score was 1.13 (inactive).

Consider CGGGCUACCAUUAUGGUGATT against Atp6ap2, for which the z-score is 0.382 (inactive).

Consider GGAAGAUGUGAAAUUGCUUTT against Dars2, for which the z-score was 2.23 (active).

GCAUACAGCUCAACAGUCATT against Padi2: the z-score is -0.51 (inactive).

For GGCUCCUAUAUACUGAUCATT against Olfr1402, the z-score was -2.65 (active).

For GGCCACAGAUCUUCUGGUGTT against Calml4, the z-score is 1.08 (inactive).

As to GCAGGGAUCUGCUAAGCUATT against Hey1, the z-score is -0.953 (inactive).

Turning to GGUUUCUGCCCAGAGUCUATT against 2010106E10Rik, the z-score was -2.78 (active).

With “GGUGGAAUGAAAGAACAAGTT against Klhl13”, the z-score was 1.74 (inactive).

As to GGUCAUACUCUAAUCGGACTT against Ctss, the z-score is 0.672 (inactive).

Take GGAGCACAGUCUCAUGAAUTT against A130014H13Rik: the z-score is -1.44 (inactive).

In the case of GCUAGAUGUAGAUAGAUAATT against Plekhm3, the z-score was -0.569 (inactive).

Consider ACUGUCAUGCACCCUAAAGTT against Olfr132, for which the z-score is 0.369 (inactive).

On to GGCAAGAAGGACAAUGAGUTT against Mb21d2, for which the z-score was -2.82 (active).

As for GCUUGACUUUGAAAGUCCATT against Gm11733, the z-score was -1.54 (inactive).

As to GGCUCAUAUUUCCAUCAGATT against Tchhl1, the z-score was -1.13 (inactive).

As for CCCUCAUGUUUAGCGAGCATT against Kcnj3, the z-score is 0.644 (inactive).

As to GCUGUCGACUUUAAAAGGUTT against Pcdhga7, the z-score is -0.356 (inactive).

Consider GGAGCAGACUUUAAAAUGATT against Stau1, for which the z-score is -0.626 (inactive).

Regarding GGAAGAUAAUAUCCUUUGGTT against Olfr734, the z-score was -1.02 (inactive).

For GGGCUUCUUCUGCUAUGACTT against Plppr2, the z-score is -2.2 (active).

Consider GGAAAGAGCCAUCCUUUGATT against Gnmt, for which the z-score is -0.186 (inactive).

With GGAUUCCUCUAACACAUUUTT against Keg1, the z-score is 2.07 (active).

Turning to GGAUCAAACAAAUCAUCAATT against Plscr4, the z-score is -0.895 (inactive).

GCGUGUACAAGGCUAUUCATT against Stk4: the z-score is 1.19 (inactive).

Regarding CCCAGCUCAGGUUUCUAUGTT against Dact2, the z-score is 0.0333 (inactive).

As for CCCUUGAUUACACCACAGUTT against Cfc1, the z-score was -2.6 (active).

Take GGAGGAAAUAUGUUAACUATT against Atp6ap2: the z-score is 1.22 (inactive).

In the case of CCAAUUUUGUCAUAGGACATT against Plbd1, the z-score is -0.107 (inactive).

Take GGCAUGCUUGGCUUAUUUGTT against Kcnk4: the z-score is 0.0317 (inactive).

Take GAGCUGGGAGGUUUCACAGTT against Tspo: the z-score was -1.42 (inactive).

As to GGAGAUUCUGUAGGUUAUUTT against Lrat, the z-score was 0.0632 (inactive).

For the sequence “GGAAGAUUAUAUUGAGAGATT against Bnip3”, the z-score was 1.11 (inactive).

As for GGAGACAUGGCAUCCAAAUTT against Cnr1, the z-score was 3.14 (active).

Consider AAGGACGAUCCUGAUUUCATT against Gm5431, for which the z-score is 0.828 (inactive).

Consider CGUACAACCUCAAGGUUCUTT against Lag3, for which the z-score was -1.68 (inactive).

Take GGAAUAUCACUUCCAUACATT against Ntrk3: the z-score was 0.587 (inactive).

For the sequence GGCCUUUGAGAAGAACAUUTT against Copz1, the z-score was -2.16 (active).

Turning to GGUCAACCAUUCCUCUUGATT against Ccdc9b, the z-score is 0.409 (inactive).

GGCACAGAUGUUUUGAGAATT against Surf4: the z-score was -0.954 (inactive).

With CCAUGUUCAGAAGAGAAUATT against Igsf11, the z-score is -1.69 (inactive).

As to GGGACAGUUGACUUUUUAUTT against Cntn4, the z-score was 0.147 (inactive).

With GGACACUUUACAGUGAUUGTT against Skint4, the z-score was 1.1 (inactive).

For GGCCAAGUCUGGAAUCACUTT against Angel2, the z-score is -2.42 (active).

Regarding GGCCUUAGAACAAGGAAUATT against Cdk7, the z-score is -0.769 (inactive).

On to GGUAACAUACUAAAAGAAGTT against Vmn2r10, for which the z-score was -1.21 (inactive).

As for CCUGGAAUCUGUCCCUCAUTT against Olfr262, the z-score is -0.161 (inactive).

The record behind these values is PubChem BioAssay AID1508600 (Functional Genomics Laboratory (NCATS/FGL), 2020).
